Structures are written as SMILES. Out of some 2,400 compounds screened, about 580 (24%) were called active. These entries were drawn from the full list. A number with no mark means an inactive call.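 How the source made its calls: active means activity change at or above the mean plus 3 SD of buffer wells without dofetilide, per plate; inactive means the rest.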

The source of these data is PubChem BioAssay AID1942 (Johns Hopkins Ion Channel Center, 2009).

In the assay the target is Potassium voltage-gated channel subfamily KQT member 2 (Rattus norvegicus) (UniProt O88943). Kind of assay: KCNQ2 potentiation in CHO cells – cell-based, FluxOR thallium flux, counter-screen for hERG block protector project, confirmation (AID 1942).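 Further: normalized value minus buffer-control mean plus three SD of buffer wells.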 The following applies: FluxOR thallium flux fluorescence, at 10 µM, hits give high values.
Potassium voltage-gated channel subfamily KQT member 2 (Rattus norvegicus), sequence (O88943 whole entry, looked up): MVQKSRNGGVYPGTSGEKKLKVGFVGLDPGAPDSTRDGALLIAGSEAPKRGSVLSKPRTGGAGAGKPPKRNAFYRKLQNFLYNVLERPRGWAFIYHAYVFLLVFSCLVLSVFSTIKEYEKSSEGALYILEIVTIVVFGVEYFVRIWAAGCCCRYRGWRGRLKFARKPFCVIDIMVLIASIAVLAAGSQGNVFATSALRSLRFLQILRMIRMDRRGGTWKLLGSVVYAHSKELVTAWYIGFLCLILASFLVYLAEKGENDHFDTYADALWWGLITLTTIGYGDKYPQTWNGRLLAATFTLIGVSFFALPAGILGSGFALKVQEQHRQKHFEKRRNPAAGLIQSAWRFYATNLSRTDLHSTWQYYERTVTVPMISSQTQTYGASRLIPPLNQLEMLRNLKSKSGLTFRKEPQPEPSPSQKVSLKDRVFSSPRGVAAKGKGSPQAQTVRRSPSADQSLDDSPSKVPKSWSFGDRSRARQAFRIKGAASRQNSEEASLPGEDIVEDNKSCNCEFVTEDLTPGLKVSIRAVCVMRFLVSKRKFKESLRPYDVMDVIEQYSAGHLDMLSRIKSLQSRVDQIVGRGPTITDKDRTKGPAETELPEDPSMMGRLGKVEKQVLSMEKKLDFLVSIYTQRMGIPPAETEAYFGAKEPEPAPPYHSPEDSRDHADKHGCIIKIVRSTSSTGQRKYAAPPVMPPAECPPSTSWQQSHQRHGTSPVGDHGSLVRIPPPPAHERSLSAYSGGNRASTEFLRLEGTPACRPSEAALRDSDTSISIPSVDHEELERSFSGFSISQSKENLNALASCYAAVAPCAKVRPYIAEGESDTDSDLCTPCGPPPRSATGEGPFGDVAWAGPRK
For the molecule `CCC(C)c1ccccc1NC(=O)C(C)NCCN(C)C` (configuration not stated), the activity change, less the hit threshold is -17.2%.

With `CCOc1ccc2nc(N3C(=O)/C(=C/c4ccc(Cl)cc4)NC3=S)sc2c1`, the activity change, less the hit threshold is -21.3%.

With `CCC1=NN(C(=O)c2ccc(Cl)cc2)C(O)(c2ccc(C)cc2)C1` (configuration not stated), the activity change, less the hit threshold was -12.6%.

In the case of `O=C(CCc1ccccc1)NC(=S)Nc1cc(C(F)(F)F)ccc1N1CCOCC1`, the activity change, less the hit threshold is -30.4%.

For the molecule `Cc1cc(C)c(-c2cc(NC(=O)COC(=O)c3ccc(NC(=O)CC#N)cc3)n(-c3ccccc3)n2)cc1C`, the activity change, less the hit threshold is -22.1%.

As for `Fc1ccc2c(c1)C(c1ccncc1)=NNC(c1cccnc1)=N2`, the activity change, less the hit threshold was -6.5%.

Regarding `O=C(NC(=S)NNC(=O)[C@H]1C[C@@H]1c1ccccc1)c1cccc(F)c1`, the activity change, less the hit threshold was -30.9%.

Consider `Cc1nn(CCC#N)c2nc(-c3ccccc3)cc(C(F)(F)F)c12`, for which the activity change, less the hit threshold is -22.2%.

Turning to `CCCN1Cc2cccc(C(=O)NCc3cccs3)c2C1=O`, the activity change, less the hit threshold is -23.8%.

With `C=CCSc1nc2sc3c(c2c(=O)n1CC)CCc1ccccc1-3`, the activity change, less the hit threshold was 11.4% (active).

Regarding `Cc1cccc(/N=C/c2sc3ccccc3c2O)n1`, the activity change, less the hit threshold was -11.6%.

Regarding `O=C(NC(=S)Nc1ccccc1N1CCCC1)c1ccco1`, the activity change, less the hit threshold was 11.2% (active).

As for `Cc1ccc(OCC(=O)NC(=S)Nc2ccc(Br)cn2)cc1`, the activity change, less the hit threshold was 12.4% (active).

As for `Cc1ccc(F)cc1CNC(=O)C1CCC(=O)N(C2CC2)C1` (configuration not stated), the activity change, less the hit threshold is -13.7%.

Take `O=c1oc2ccccc2c(NC2CCCCC2)c1NS(=O)(=O)c1ccc(Cl)cc1`: the activity change, less the hit threshold is -14.5%.

`O=C(NCc1ccccc1)C(=O)Nc1nc(C23CC4CC(CC(C4)C2)C3)cs1`: the activity change, less the hit threshold was -21.1%.

On to `Cc1ccc(C(=O)Nc2nc(=O)n(C)s2)cc1`, for which the activity change, less the hit threshold is -12%.

For `Brc1ccc(Nc2nc(-c3cccnc3)cs2)cc1`, the activity change, less the hit threshold is -11.1%.

As to `S=c1nc(-c2ccc(Br)cc2)[nH]c2ccccc12`, the activity change, less the hit threshold is 100% (active).

`Cc1c(C#N)c(O)[nH]c(=O)c1N=Nc1ccc(Br)cc1C(=O)O`: the activity change, less the hit threshold was -13.8%.

With `COC(=O)C1=C(C)NC2=C(C(=O)CCC2)C1c1ccc(-c2ccsc2C(=O)OC)o1` (configuration not stated), the activity change, less the hit threshold is 53.7% (active).

As for `Oc1c(Cl)cc(CN2CCCCC2)c2cccnc12`, the activity change, less the hit threshold was -12.8%.

For `CCOC(=O)/C=C/c1ccc2c(c1)S(=O)(=O)N(c1cccc(OC)c1)[C@H]2CC(=O)OCC`, the activity change, less the hit threshold is -13.3%.

For the molecule `COc1ccc(C(=O)NCC(=O)OCn2nnc3ccccc3c2=O)cc1OC`, the activity change, less the hit threshold is -17.7%.

Consider `CN(C)c1ccc(N=Nc2ccc(C(=O)O)cc2)cc1`, for which the activity change, less the hit threshold was -18.5%.

Take `CC(C)[C@H](NC(=O)OC(C)(C)C)C(=O)NCC1CCC(C(=O)N[C@@H](Cc2ccccc2)C(=O)O)CC1` (some centres not stated): the activity change, less the hit threshold is -10.4%.

`O=C(Cc1ccccc1)Nn1c(-c2ccccc2)nc2ccccc2c1=O`: the activity change, less the hit threshold was 29.9% (active).

For `COc1cccc(C=NCCCN=Cc2cccc(OC)c2O)c1O`, the activity change, less the hit threshold is 6% (active).

Regarding `CCOC(=O)N1CCN(c2c(-c3ccc(C)c(C)c3)c(=O)c2=O)CC1`, the activity change, less the hit threshold is -10.9%.

As to `Cc1cc(=O)[nH]c(SCC(=O)Nc2ccccc2C#N)c1C#N`, the activity change, less the hit threshold was -14.5%.

For `CNC(=O)NC(=O)C(C)N1CCN(C/C=C/c2ccccc2)CC1` (configuration not stated), the activity change, less the hit threshold is -19.2%.

With `CCN(CC)S(=O)(=O)c1ccc2[nH]c(=O)cc(C(=O)Nc3cccc(C(C)=O)c3)c2c1`, the activity change, less the hit threshold was -14.9%.

In the case of `O=c1[nH]c2ccc(S(=O)(=O)NCc3ccccc3)cc2[nH]1`, the activity change, less the hit threshold is -14%.

Regarding `CCOc1ccc(C(=O)N/N=C/c2cc([N+](=O)[O-])cs2)cc1`, the activity change, less the hit threshold is -17.4%.

`CCCn1nnnc1NC(=O)c1cc(Cl)ccc1Cl`: the activity change, less the hit threshold is -33.4%.

In the case of `O=C(CN1C(=O)c2cccc3cccc1c23)Nc1cccnc1`, the activity change, less the hit threshold was -28.6%.

With `O=C(N=Nc1c(O)[nH]c2ccc([N+](=O)[O-])cc12)c1cc(-c2ccccc2Cl)nc2ccccc12`, the activity change, less the hit threshold is -10.8%.

On to `O=C(NCc1cccnc1)c1ccc(NS(=O)(=O)c2ccc(F)cc2)cc1`, for which the activity change, less the hit threshold was -4.9%.

For the molecule `ON/C=N/C(=S)Nc1ncc(C(F)(F)F)cc1Cl`, the activity change, less the hit threshold was 26.3% (active).

For the molecule `CCOC(=O)N1CCN(C(=O)c2ccc(CN(c3ccc(C)c(C)c3)S(C)(=O)=O)cc2)CC1`, the activity change, less the hit threshold is -15.6%.

As for `c1ccc(Oc2cccc(OCCn3cncn3)c2)cc1`, the activity change, less the hit threshold was -14.9%.

Regarding `COc1ccccc1C(=O)NNC(=O)C(=O)Nc1ccc(C)cc1`, the activity change, less the hit threshold is 132% (active).

Take `CCCn1c(SCC(=O)Nc2nc(-c3ccc(OC)cc3)cs2)nc2c1c(=O)n(C)c(=O)n2C`: the activity change, less the hit threshold was -16.4%.

For the molecule `CCNC(=S)N/N=C1\C(=O)c2cccc3cccc1c23`, the activity change, less the hit threshold is -4%.

Consider `COc1ccc(C(C(=O)NC(C)(C)C)N(C(=O)CCC(=O)Nc2cc(C)on2)c2cccc(F)c2)cc1` (configuration not stated), for which the activity change, less the hit threshold was -14.9%.

Regarding `Cc1nn(C)c(C(=O)NC(=S)Nc2ccc([N+](=O)[O-])cc2)c1Cl`, the activity change, less the hit threshold was 7.5% (active).

For `O=C(CN(C(=O)CNS(=O)(=O)c1ccc(F)cc1)c1cccc(F)c1)NCC1CCCO1` (configuration not stated), the activity change, less the hit threshold is -19%.

As to `CC12CCC3(CO)COC(c4ccccc4O1)C2C3` (configuration not stated), the activity change, less the hit threshold is -21.5%.

For `Oc1c(Br)cc(Br)cc1C=Nc1ccc2[nH]ncc2c1`, the activity change, less the hit threshold was 33% (active).

Consider `Fc1ccccc1-c1n[nH]c(=S)n1C1CC1`, for which the activity change, less the hit threshold is -17.8%.

Take `Cc1cc(C)cc(NC(=O)CSc2nnc(CN3CCOCC3)n2C)c1`: the activity change, less the hit threshold was 27.2% (active).

Take `C=C(C)CSc1nnc2[nH]c(=O)cc(N)n12`: the activity change, less the hit threshold was -18.3%.

Turning to `Cc1cc([N+](=O)[O-])ccc1-c1ccc(C2Nc3ccccc3C(=O)N2O)o1` (configuration not stated), the activity change, less the hit threshold was -3.8%.

Regarding `CSc1ccc(C2NN=C(c3ccccc3)S2)cc1` (configuration not stated), the activity change, less the hit threshold is -15.8%.

As for `CC(C)n1c(=S)[nH]c2scc(-c3cccs3)c2c1=O`, the activity change, less the hit threshold was 97.6% (active).

On to `O=c1c2ccccc2[nH]c(=S)n1C1CCCCC1`, for which the activity change, less the hit threshold is -15.1%.

`O=C(COc1ccccc1)NC(=S)Nc1ccc2c(c1)Cc1ccccc1-2`: the activity change, less the hit threshold is -19.3%.

As for `COc1ccccc1N=Nc1ccc(O)c2ncccc12`, the activity change, less the hit threshold is 15.6% (active).

In the case of `CC(C)(C)c1cc(CCC(=O)NCc2ccncc2)cc(C(C)(C)C)c1O`, the activity change, less the hit threshold is -15.7%.

With `COc1ccc(N2CCN(CC(O)COc3ccc(F)cc3)CC2)cc1` (configuration not stated), the activity change, less the hit threshold is -24.2%.

With `COc1cccc(N=Nc2ccc(O)c3ncccc23)c1`, the activity change, less the hit threshold is -7.4%.

For `CCN(CC)C(=O)CN1C(=O)C2CC=C(Cl)CC2C1=O` (configuration not stated), the activity change, less the hit threshold is -12.3%.

`S=c1[nH]c2ccccc2n2cccc12`: the activity change, less the hit threshold is -14.5%.

Turning to `O=C(O)c1cccc2cc(-c3ccccc3)oc(=O)c12`, the activity change, less the hit threshold is -17.7%.

`CC1CCN(c2ccc3c(c2)S(=O)(=O)c2ccccc2C3=O)CC1`: the activity change, less the hit threshold was -25.4%.

For `CCO/C=C1\N=C(c2ccc(F)cc2)OC1=O`, the activity change, less the hit threshold is -13.2%.

For `CCNC(=S)Nc1scc(-c2ccccc2)c1C(=O)OCC`, the activity change, less the hit threshold was 10.6% (active).

For `Cc1ccc(-c2nc(CS(=O)(=O)CC(=O)NCCN3CCOCC3)c(C)o2)cc1`, the activity change, less the hit threshold is -12.6%.

As to `O=C(c1c(O)c2ccccc2oc1=O)C1CCCCC1`, the activity change, less the hit threshold was -4.8%.

Take `CCOCCCn1c(=S)[nH]c2cc(C(=O)NCCOC)ccc2c1=O`: the activity change, less the hit threshold was -10.4%.

Consider `Cc1ccc(CNC(=O)CN2C(C)CCCC2C)cc1` (configuration not stated), for which the activity change, less the hit threshold is -17%.

`O=C(COc1ccc(Cl)cc1Cl)NC(=S)Nc1ccccc1C(=O)O`: the activity change, less the hit threshold is -12.7%.

On to `CC1CCc2c(sc3[nH]c(=S)n(C)c(=O)c23)C1` (configuration not stated), for which the activity change, less the hit threshold was 72.5% (active).

For `Cc1cccc(NC(=S)NNC(=O)c2csc3c2CCC(C)C3)c1` (configuration not stated), the activity change, less the hit threshold was -8.1%.

As for `O=C1CC(O)(C(F)(F)F)Oc2c1ccc1ccccc21` (configuration not stated), the activity change, less the hit threshold was 28.3% (active).

`O=C1CN(C(=O)COc2ccccc2F)c2ccccc2N1`: the activity change, less the hit threshold is -18.7%.

Take `CC(C)NC(=O)Nc1n[nH]c(Nc2ccc(Cl)cc2)n1`: the activity change, less the hit threshold was 13.2% (active).

As for `N#Cc1ccccc1OCCN1C(=O)c2ccccc2C1=O`, the activity change, less the hit threshold is -7.5%.

For `Cc1nc2n(n1)CC(O)CS2` (configuration not stated), the activity change, less the hit threshold was -16.3%.

For `CC(C)Oc1cccc(C(=O)N2CCCC2)c1`, the activity change, less the hit threshold is -14%.

For `COc1cc(/C=N/n2cnc3scc(-c4cccs4)c3c2=O)cc(OC)c1OC`, the activity change, less the hit threshold was -21%.

Take `CCC1(C(=O)O)NC(c2cc(OC)ccc2O)C2C(=O)N(Cc3ccccc3)C(=O)C21` (configuration not stated): the activity change, less the hit threshold is -9.2%.

In the case of `Cc1cc(-c2cccc(Br)c2)c(C#N)c(N)n1`, the activity change, less the hit threshold is -13.8%.

Take `CCSc1nnc(NC(=O)Cn2cnc3c2c(=O)n(C)c(=O)n3C)s1`: the activity change, less the hit threshold is -15.7%.

Turning to `Cc1nnc2ccc(-c3cccc(NC(=O)c4ccc(Cl)nc4)c3)nn12`, the activity change, less the hit threshold is -16.1%.

Turning to `CC(C)Oc1ccccc1C1(c2ccccc2)NC(=O)NC1=O` (configuration not stated), the activity change, less the hit threshold is -22.4%.

For the molecule `CN1C(=O)/C(=N/OC(=O)c2ccccc2)c2ccccc21`, the activity change, less the hit threshold is -19.8%.

On to `CCC1(C)CC2(CCCN(CCC(=O)c3ccccc3)C2)CCO1` (configuration not stated), for which the activity change, less the hit threshold is -25%.

Turning to `CC(C)(C)OC(=O)NCCCC(CCCNC(=O)OC(C)(C)C)C(=O)O`, the activity change, less the hit threshold was -22.6%.

Take `CC1CCN(c2ccccc2NC(=S)NC(=O)c2ccco2)CC1`: the activity change, less the hit threshold was -14.3%.

As for `O=c1[nH]c(C(Cl)(Cl)Cl)nc2ccc3ccccc3c12`, the activity change, less the hit threshold is 15.1% (active).

Take `CN(Cc1cccc(C(F)(F)F)c1)Cc1nc(-c2cnccn2)no1`: the activity change, less the hit threshold was -21.7%.

For the molecule `CC(C)[C@H](NC(=O)c1ccco1)C(=O)OCC(=O)Nc1cccc(F)c1`, the activity change, less the hit threshold was -22%.

Turning to `Cc1[nH]n2c(=O)cc(C(C)(C)C)nc2c1-c1ccccc1`, the activity change, less the hit threshold is 14.6% (active).

Regarding `CC(C)CN1C(=O)/C(=C/c2ccco2)NC1=S`, the activity change, less the hit threshold was -20.7%.

Consider `COCCCn1c(=S)[nH]c2sc3c(c2c1=O)CCCC3`, for which the activity change, less the hit threshold was 40.5% (active).

Consider `CCOc1ccc(-n2cnc3sc(C)c(C)c3c2=O)cc1`, for which the activity change, less the hit threshold is -26.5%.

Take `COC(=O)c1c(NS(=O)(=O)Cc2ccccc2)sc2c1CCCC2`: the activity change, less the hit threshold is 42.1% (active).

For `CC(=O)N1c2ccc(N=Cc3cc(Br)cc(Br)c3O)cc2CC1C` (configuration not stated), the activity change, less the hit threshold was 0.4% (active).

Take `O=C1NC(=S)SC1=C1CCCCCC1`: the activity change, less the hit threshold is 58.8% (active).

`COc1ccc(-c2csc(NC(=S)NC(=O)c3cccs3)n2)cc1OC`: the activity change, less the hit threshold was -5.3%.

For the molecule `COCC1CCCN(C(=O)c2ccc3oc(C(C)C)nc3c2)C1` (configuration not stated), the activity change, less the hit threshold is -11.7%.
